Pol kappa inh: qHTS for Inhibitors of Polymerase Kappa | DNA polymerase kappa (Homo sapiens), Q9UBT6 | purified Pol kappa, fluorescent DNA synthesis assay, 10 min | Potency, µM (top dose mostly 107 µM), without a hit: at the highest dose activity, negative = inhibition, hits mostly inhibitors | actives 0.53% (n = 400,000); further: on the % scale 0 is the no-effect control and ±100 the full control effect
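10 nM Pol kappa preincubated 15 min at room temperature with compounds, then reaction started with substrate at 50 nM final. Fluorescence read kinetically at 0 and 10 min; buffer-only wells served as negative control.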
Pol eta inh: qHTS for Inhibitors of Polymerase Eta; Potency, µM (titrated, usually from 114 µM), inactives show top-dose activity change, negative = inhibition, usual class: inhibitors; recombinant Pol eta, fluorescent DNA replication assay; AID 588591, 2011; actives 1.2% (n = 390,000); DNA polymerase eta (Homo sapiens), Q9Y253; further: on the % scale 0 is the no-effect control and ±100 the full control effect
Target sequence (Q9Y253 whole entry, looked up): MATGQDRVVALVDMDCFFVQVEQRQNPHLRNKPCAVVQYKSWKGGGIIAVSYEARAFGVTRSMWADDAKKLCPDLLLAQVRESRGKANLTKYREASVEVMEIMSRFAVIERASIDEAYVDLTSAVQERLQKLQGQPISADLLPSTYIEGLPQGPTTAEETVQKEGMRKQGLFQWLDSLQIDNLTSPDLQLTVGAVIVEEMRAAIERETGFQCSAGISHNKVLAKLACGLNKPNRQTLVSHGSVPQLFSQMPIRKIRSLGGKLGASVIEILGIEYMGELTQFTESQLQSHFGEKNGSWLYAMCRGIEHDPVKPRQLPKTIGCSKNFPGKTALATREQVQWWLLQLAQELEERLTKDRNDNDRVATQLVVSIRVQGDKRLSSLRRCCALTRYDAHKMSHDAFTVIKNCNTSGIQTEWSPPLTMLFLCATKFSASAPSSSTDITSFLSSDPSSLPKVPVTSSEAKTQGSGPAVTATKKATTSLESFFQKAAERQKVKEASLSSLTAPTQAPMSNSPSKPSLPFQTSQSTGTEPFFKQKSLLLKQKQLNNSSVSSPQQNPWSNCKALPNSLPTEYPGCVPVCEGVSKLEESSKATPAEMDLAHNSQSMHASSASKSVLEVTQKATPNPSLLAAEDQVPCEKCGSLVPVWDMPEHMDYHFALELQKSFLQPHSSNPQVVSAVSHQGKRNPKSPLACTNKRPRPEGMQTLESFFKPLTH
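Pol eta at 10 nM preincubated with compounds 15 min at room temperature; reaction started with fluorescent substrate (50 nM final) and read kinetically at 0 and 10 min.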
Pol iota inh: qHTS for Inhibitors of Polymerase Iota; DNA polymerase iota (Homo sapiens), Q9UNA4; Pol iota fluorescent replication assay, 10 min; Potency, µM (titrated, usually from 115 µM), inactives show at the highest dose activity, negative = inhibition, most hits filed as inhibitors; actives 1% (n = 390,000); AID 588590, 2011
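Fluorescent replication assay read twice, at 0 min and 10 min after adding 50 nM (final) substrate. Enzyme (10 nM) and compounds were first incubated 15 min at room temperature; enzyme-free buffer wells were negative controls.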
POLB inh: qHTS Assay for Inhibitors of DNA Polymerase Beta; P06746; Pol beta primer extension/strand displacement, fluorescence kinetic; Potency, µM (titrated, usually from 114 µM), inactives show top-dose activity change, negative = inhibition, hits mostly inhibitors; actives 1.3% (n = 340,000); AID 485314, 2010; further: on the % scale 0 is the no-effect control and ±100 the full control effect
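Reaction started by 50 nM substrate onto compound-treated Pol beta (10 nM, 15 min preincubation, room temperature); plates read at 0 min and 10 min. Normalized concentration-effect data fitted by four-parameter Hill equation.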
FEN1 inh-1: qHTS Assay for the Inhibitors of Human Flap endonuclease 1 (FEN1); actives 0.35% (n = 390,000); P39748; AID 588795, 2011; Recombinant FEN1 flap cleavage, fluorescence, 15 min; Potency, µM (highest dose often 114 µM), inactives show at the highest dose activity change, negative = inhibition, most hits filed as inhibitors; further: on the % scale 0 is the no-effect control and ±100 the full control effect; nearly all actives have a fitted effect of over 65% in size
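FEN1 at 10 nM, compound pretreatment for 15 min (room temperature), 50 nM final substrate to initiate; endpoint reads at 0 and 15 min; DMSO-only plates used as vehicle background.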
WRN helicase inh: qHTS for Inhibitors of WRN Helicase; WRN helicase unwinding, fluorescent forked duplex, kinetic; actives 0.46% (n = 360,000); Potency, µM (top dose mostly 114 µM), inactives show top-dose activity change, negative = inhibition, hits mostly inhibitors; further: on the % scale 0 is the no-effect control and ±100 the full control effect; nearly all actives have a fitted effect of over 55% in size
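Kinetic fluorescence helicase assay: unwinding of a quenched forked DNA duplex (100 nM final) with 2 mM ATP final raises red fluorescence (525/598 nm). Compounds sat 15 min at room temperature with 20 nM WRN beforehand.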
FEN1 inh-2: qHTS Assay for the Inhibitors of FEN1: Confirmatory Assay for Cherry-picked Compounds; shares compounds with FEN1 inh-1; FEN1 flap cleavage, TAMRA/BHQ2 fluorogenic DNA substrate; Potency, µM, usual class: inhibitors; actives 79% (n = 880); further: nearly all actives have a fitted effect of over 60% in size
The depositor's hits bear a star; ? = inconclusive; . = no result given; [ ] = remark or other dose. Compounds with a hit are over-represented: about 2.4% of the library has one in this group of screens. The call rests on the fitted dose curve; in most records, active means well fitted curve in the direction sought with a large enough effect; inconclusive means small, poorly fitted or top-dose-only effect, or another doubt; inactive means no such curve, though single readings can be large; an effect the other way counts as inactive or inconclusive. Potency means the concentration at half of the fitted maximal effect.

SMILES	Pol kappa inh	Pol eta inh	Pol iota inh	POLB inh	FEN1 inh-1	WRN helicase inh	FEN1 inh-2
CCc1ccc(NC(=O)CSc2nnc(-c3cc4occc4n3C)n2-c2ccccc2C)cc1	-11%	-26%	15%	-23%	4%	.	.
CCN1CCCC1CNC(=O)c1cc2c(-c3ccc(Cl)cc3)nn(C)c2s1 (centres undefined)	-20%	4%	?	35µM*	50µM*	37%	43*
CN1CCC[C@H]1CCNc1ccc2c(=O)c3ccccc3n(C)c2c1	?	?	28µM*	.	56µM*	?	43*
Cc1nc2ccn(Cc3ccco3)c(=O)c2cc1C(=O)NCc1ccccc1F	0%	6%	3%	91%	3%	.	.
O=C(O)CCc1ccc(-c2cccs2)n1NC(=O)c1cccs1	3%	-20%	0%	?	11%	2%	.
CC(=O)Nc1sc2c(c1-c1ccc3nc[nH]c3c1)CCNC2	.	.	.	.	.	.	38*
CCOC(=O)C1CCCN(S(=O)(=O)c2ccc3[nH]c(=O)oc3c2)C1 (centres undefined)	-8%	-12%	25%	-1%	-8%	.	.
CN(C)CCNC(=O)c1cccc2ccc(-c3ccc(-c4ccccc4)cc3)nc12	-16%	-11%	-29%	.	?	45%	.
COc1ccc2cc(CNCCOCCOCCNCc3ccc4cc(OC)ccc4c3)ccc2c1	-17%	-29%	8%	.	40µM*	?	38*
Cc1nonc1NC(=O)CSc1nc2ccccc2[nH]1	-5%	?	?	?	10%	-29%	.
COc1cc(C(=O)Nc2cc3c(cc2C)n(C)c(=O)c(=O)n3C)cc(OC)c1OC	13%	-10%	-5%	-13%	-3%	.	.
CC(C)Nc1ccc(Nc2ccnc3cc4ccccc4cc23)cc1	?	-18%	?	14µM*	25µM*	35µM*	24*
Cc1cccc(NC(=O)COC(=O)c2ccc([N+](=O)[O-])o2)c1C	-25%	-1%	11%	-3%	?	-1%	21*
COc1ccccc1N1CCN(c2ccc(-c3nc(-c4ccccc4)no3)cc2[N+](=O)[O-])CC1	-8%	-20%	-5%	0%	-6%	.	.
CCOc1ccc2nc(NC3=NC(c4ccc(OC)cc4)CC(=O)N3)nc(C)c2c1 (centres undefined)	-12%	-24%	14%	33%	79µM*	50µM*	76*
CC(C)(C)/C(O)=C/c1nc2ccccc2oc1=O	0%	-6%	26%	-18%	20µM*	3%[11.6 µM]	30*
Cc1cc(N)ccc1-n1c(C)ccc1C	-16%	-3%	4%	42%	-13%	-9%	.
CCCCCn1cc2c(c1-c1ccccc1Br)c(=O)n(C)c(=O)n2C	-11%	-12%	-18%	33%	-18%	.	.
CCOC(=O)c1c(C)[nH]c(C)c1C(=O)COC(=O)c1ccc([N+](=O)[O-])s1	79µM*	22µM*	10µM*	.	?	-4%[11.6 µM]	27*
CCOc1ccc(C2CC(=O)NC(NC(=O)c3ccc(C)cc3)=N2)cc1 (centres undefined)	-6%	-13%	21%	3%	-5%	.	.
CCCc1cc(=O)n2[nH]c(NC(=O)c3ccc(C(C)(C)C)cc3)nc2n1	-5%	?	-11%	-3%	11%	.	.
Cc1csc2c1c(=O)n(O)c(=O)n2Cc1ccccc1	.	.	.	.	.	.	0.11*
O=c1ccsc2ccccc12	-9%	-8%	2%	.	5%	1%	.
CCN(CC)CCCNC(=O)c1cc2c(Cl)nc3ccccc3c2s1	12%	-5%	-9%	-22%	45µM*	42%	67*
COc1ccc2c(C)cc(SCC(=O)Nc3cc(C(N)=O)cc(C(N)=O)c3)nc2c1	-15%	50µM*	35µM*	25µM*	?	-6%[11.6 µM]	?
SMILES	Pol kappa inh	Pol eta inh	Pol iota inh	POLB inh	FEN1 inh-1	WRN helicase inh	FEN1 inh-2
CN1C=C/C(=C\c2cc[n+](C)c3ccccc23)c2ccccc21	1%	-30%	12%	?	28µM*	40µM*	8.5*
COc1ccccc1NC(=O)C(=O)N/N=C/c1cccs1	-25%	?	-40%	?	32µM*	-17%	30*
CCOc1ccc(OCC)c(NS(=O)(=O)c2ccc(-c3coc(C)n3)cc2)c1	-7%[60.1 µM]	-12%	14%	-1%	-3%	.	.
CCCOC(=O)c1ccc(Cn2nnc3sc4c(c3c2=O)CCC(C)C4)cc1 (centres undefined)	5%	.	10%	18%	8%	.	.
COCCCn1c2nc3ccccc3nc2c2c(=O)n(CC3CCCO3)cnc21 (centres undefined)	1%	3%	11%	40%	-1%	8%	.
CC(C)c1nc(N(C)S(C)(=O)=O)nc(-c2ccc(F)cc2)c1/C=C/C(O)CC(O)CC(=O)O (centres undefined)	-8%[60.1 µM]	.	.	.	.	.	.
Cc1cc(C)nc(NC(=O)CSc2nn(-c3ccccc3)c(=S)s2)n1	1%	10%	?	40µM*	?	?	?
O=C(Nc1ccc2oc(-c3ccccc3)nc2c1)c1cc(-n2cnnc2)ccc1Cl	-9%	-24%	35µM*	?	?	-22%[57.1 µM]	48*
Cc1cc2ccccc2c(=O)[nH]1	-4%[60.1 µM]	-10%	18%	4%	5%	2%	.
O=C(Nc1cccc(F)c1)N1CC2(CCN(C(=O)c3ccco3)CC2)C1	-4%[60.1 µM]	.	.	.	.	.	.
Cc1sc(NC(=O)CSc2nc(O)cc(=O)[nH]2)nc1-c1ccccc1	-6%	-6%	?	-16%	50µM*	?	67*
O=C(COC(=O)c1ccc([N+](=O)[O-])o1)NCCc1ccccc1	-24%	79µM*	45µM*	.	?	0%[11.6 µM]	9.5*
Cc1cc(=O)oc2cc(OCc3ccc(C(=O)N4CCN(c5ccc([N+](=O)[O-])cc5)CC4)cc3)ccc12	-6%[60.1 µM]	15%	-13%	14%	17%	-8%	.
CCN1CCN(c2nc(Nc3ccc(NC(C)=O)cc3)nc(Nc3ccc(NC(C)=O)cc3)n2)CC1	?	?	?	?	?	25µM*	?

Bioassay records: PubChem BioAssay, National Center for Advancing Translational Sciences (NCATS)
